For 71 compounds, max dye-equivalent concentration results are on record in PubChem BioAssay AID589 (National Center for Advancing Translational Sciences (NCATS), 2007).

Structures are written as SMILES. Out of some 59,000 compounds screened, about 6,200 (11%) were called active. Another 9% or so got no clear call; they are omitted. Cut-off read from the data, not from the text of the source: active = max dye-equivalent concentration above about 10 nM; inconclusive = mostly about 1.1 nM to 9.6 nM; inactive = weaker than that. The full list was thinned out, with actives kept by preference.

The assay in a line: qHTS Assay for Spectroscopic Profiling in 4-MU Spectral Region. The conditions noted are these: compound autofluorescence, 340/450 nm, 4-MU equivalents; stronger effect = higher value. A digest of the protocol: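 Compounds in 100 mM Tris, pH 8.0, sat 15 min at room temperature before fluorescence was read at 340 nm excitation/450 nm emission; a per-plate six-point 4-MU standard curve converted signals to dye-equivalent concentration at each compound concentration.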
(In general: In qHTS, concentration-response curves come from the screen itself.)
Consider `COc1ccc(CN2CC(C(=O)NCCN3CCN(c4ccccc4F)CC3)CC2=O)cc1` (stereo unspecified), for which the max dye-equivalent concentration result was “inactive”.
Next, `CC(C)c1nc(N2CCOCC2)c(C#N)c2c1COC(C)(C)C2`: 140 nM (active).
Next, `O=C(NCCSc1ccccc1)c1ccco1`: “inactive”.
Next, `CCCC(=O)Nc1c(O)c2ccccc2[nH]c1=O`: “inactive”.
Consider `O=C(NCc1ccccn1)c1c(O)c2c([nH]c1=O)CCCC2`, for which the max dye-equivalent concentration entry is “inactive”.
Next, `Nc1ccc(SCCN2C(=O)c3ccccc3C2=O)cc1`: “inactive”.
Next, `CCOC(=O)C1CCN(C(=O)C2CCN(S(=O)(=O)N3CCCC3)CC2)CC1`: “inactive”; `CCOc1cc(N2CCOCC2)c(OCC)cc1NC(=O)COc1cccc2cccnc12`: 16 nM (active); `COc1ccc(CCn2c(-c3ccco3)nc3nc4ccccc4nc32)cc1OC`: 40 nM (active).
As for `COc1ccc(OC)c(C(c2nnnn2C(C)(C)C)N2CCc3ccccc3C2)c1` (stereo unspecified), the entry is “inactive”; as for `COc1cccc(Cn2c(=O)c(-c3cc(F)cc(F)c3)nc3cnc(OC)nc32)c1`, “inactive”; as for `O=C(NCc1ccco1)c1nc2ncccn2n1`, “inactive”.
Regarding `O=C(O)CSCc1nc2ccccc2s1`, the max dye-equivalent concentration result is “inactive”.
Next, `CCn1nc(C(=O)OCC(=O)N2c3ccccc3CC2C)c2ccccc2c1=O` (stereo unspecified): “inactive”; `CCc1nc(Nc2ccc3nccnc3c2)c2oc3ccccc3c2n1`: 55 nM (active); `Clc1ccc(C(c2ccc(Cl)cc2)n2cc[n+](C[C@@H](OCc3ccc(Cl)cc3Cl)c3ccc(Cl)cc3Cl)c2)cc1`: “inactive”.
Consider `COC(=O)COc1ccc2oc(=O)cc(C)c2c1`, for which the max dye-equivalent concentration is 25 nM (active).
Regarding `Cc1nn(-c2ccccc2)c2[nH]c(C(F)(F)F)cc(=O)c12`, the max dye-equivalent concentration result was “inactive”.
As for `c1ccc2[nH]c(NCCN3CCOCC3)nc2c1`, the entry is “inactive”.
Next, `Cn1c(-c2ccc(F)cc2)cnc1SCC(=O)NCc1ccco1`: “inactive”; `CN(C(=O)c1ccno1)c1nnc(-c2cccnc2)s1`: “inactive”.
Next, `O=C1CC(c2cccc(Br)c2)C2=C(CCCC2=O)N1` (stereo unspecified): 43 nM (active); `Cc1cn(C2C=CC(CO)O2)c(=O)[nH]c1=O` (stereo unspecified): “inactive”; `CC(C)c1cc(CN(C)C)c(O)c(C(C)(C)C)c1`: “inactive”.
`C=CCn1c(COc2ccccc2)nnc1SCC(=O)NCC(=O)OCC`: the max dye-equivalent concentration entry is “inactive”.
Regarding `CCOC(=O)N1CCN(S(=O)(=O)c2cc3c(cc2C)NC(=O)CO3)CC1`, the max dye-equivalent concentration result was “inactive”.
Next, `O=C(COC(=O)c1ccc(Oc2ccccc2)cc1)Nc1nnc(-c2ccccc2)o1`: “inactive”; `O=c1c2ccccc2nnn1CSc1nc2sc3c(c2c(=O)n1CC1CCCO1)CCC3` (stereo unspecified): “inactive”; `CC(C)(C)C(=O)CCN1C(=O)C2(OCCO2)c2ccccc21`: “inactive”.
As to `Nn1c(SCC(=O)NC(=O)NC2CCCC2)nnc1-c1ccccc1F`, the max dye-equivalent concentration result is “inactive”.
As for `CCOC(=O)c1cc(NC(=O)c2cccnc2)cc(C(=O)OCC)c1`, the entry is “inactive”.
As for `CCOC(=O)N1CCN(C(=O)CSc2nnc(-c3c[nH]c4ccccc34)n2CCOC)CC1`, the entry is “inactive”; as for `CS(=O)(=O)N1CCC[C@@]2(CCN(c3ccncc3)C2)C1`, “inactive”.
As to `C[C@@H](N)[C@@H](C)Cc1ccccc1`, the max dye-equivalent concentration entry is “inactive”.
As for `O=C(O)CN(Cc1ccco1)S(=O)(=O)c1ccc(F)cc1`, the entry is “inactive”; as for `CCOC(=O)c1c(C)oc2ccc(OCC(=O)N(CC)CC)cc12`, “inactive”; as for `CC(C)(C)c1cc(C(=O)NCc2cccnc2)ccn1`, “inactive”.
As for `CCOc1cc(-c2nc3cc(C)ccn3c2NCC2CCCO2)ccc1O` (stereo unspecified), the figure is 68 nM (active).
Next, `O=S(=O)(NCc1ccc2c(c1)OCO2)c1cccc2nsnc12`: “inactive”; `CCOC(=O)c1c(NC(=O)CSc2nnc(Cc3csc(N)n3)n2C)sc(C)c1C`: “inactive”; `CCC(=O)Nc1nc2ccccc2n1Cc1ccccc1C`: “inactive”.
In the case of `Cc1cc(C(=O)CC#N)c(C)n1CC(F)(F)F`, the max dye-equivalent concentration result is “inactive”.
As for `CCOC(=O)C1=C(CNC2CCCCC2)NC(=O)NC1c1cc(C)ccc1C` (stereo unspecified), the entry is “inactive”; as for `COc1ccc(OCC(=O)N2CCN(C(=O)COc3ccccc3)CC2)cc1`, “inactive”.
As for `O=c1[nH]c(-c2ccccc2)c(-c2ccccc2)[nH]1`, the figure is 18 nM (active); as for `CCC(c1nnnn1Cc1ccco1)N(Cc1cc2cc(OC)ccc2[nH]c1=O)C1CCCCC1` (stereo unspecified), 22 nM (active).
Next, `Cc1nc2cnc(Oc3cccc(Cl)c3)nc2n(C2CC2)c1=O`: “inactive”.
Consider `O=C(Nc1cccc(F)c1)N1CC2(CCN(C(=O)c3cnccn3)CC2)C1`, for which the max dye-equivalent concentration entry was “inactive”.
Next, `Cc1nc2c(c(=O)n1Cc1ccco1)c1nc3ccccc3nc1n2Cc1ccccc1`: 93 nM (active); `CCOC(=O)N1CCN(C(=O)Cc2ccc(-n3c(=S)[nH]c4ccccc4c3=O)cc2)CC1`: “inactive”.
Next, `O=C(Oc1ccc2c(c1)CN(Cc1ccccc1)CO2)c1ccccc1`: “inactive”; `CC(C)CCNc1nc(N2CCCC2)c2c(c1C#N)CCN(C)C2`: 24 nM (active).
Next, `COC(=O)c1[nH]c2ccccc2c1NC(=O)CN1CCCc2ccccc21`: “inactive”; `Cc1ccc(-c2noc(-c3ccccc3C(=O)NCC3CCCO3)n2)cc1` (stereo unspecified): “inactive”.
With `CCOc1cc(C2C(C(=O)OC)=CN(C3CCCC3)C=C2C(=O)OC)cc(Br)c1O`, the max dye-equivalent concentration is 200 nM (active).
`CCCCNC(=O)c1ccccc1NC(=O)c1ccccc1N(C)S(C)(=O)=O`: the max dye-equivalent concentration result is “inactive”.
As for `COc1ccc(C(=O)n2nc(-c3ccc(C)cc3)nc2N)cc1OC`, the figure is 35 nM (active); as for `Cc1nnc(SCC(=O)NCc2cccs2)[nH]c1=O`, “inactive”.
As for `CCOc1ccc(-c2cn(S(=O)(=O)c3cccc4nsnc34)nc2N)cc1`, the entry is “inactive”; as for `O=C(NC1CCCCC1)N1CCc2[nH]c3ccccc3c2C1`, “inactive”; as for `CCN(CC)S(=O)(=O)c1cc(C(=O)Nc2ccccn2)ccc1C`, “inactive”.
Next, `COc1ccc(C(=O)N2CCC3(CCCN(C(c4ccccc4)c4ccccc4)C3)CC2)cc1`: “inactive”; `CC1(CCC(=O)OC2CCCCC2)OCCO1`: “inactive”.
As for `Cc1ccc(S(=O)(=O)c2nc(NCCCn3ccnc3)sc2Cl)cc1`, the max dye-equivalent concentration entry was “inactive”.
As for `Cc1csc(NC(=O)NC2(C(F)(F)F)Oc3ccccc3O2)n1`, the figure is 110 nM (active); as for `CCN(CCCCOC(=O)c1ccc(OC)c(OC)c1)C(C)Cc1ccc(OC)cc1` (stereo unspecified), “inactive”.
Next, `C[C@H](NC(=O)OC(C)(C)C)c1nnc(SCC(N)=O)o1`: “inactive”; `CCCC(=O)Nc1cc(OCC)c(NC(=O)NC2CCCCC2)cc1OCC`: “inactive”.
Turning to `COc1ccccc1NC(=O)C1=C(C)NC2=C(C(=O)CCC2)C1c1ccc(C)o1` (stereo unspecified), the max dye-equivalent concentration was 16 nM (active).
Next, `CC(=O)c1cc2c(cc1N)OCO2`: “inactive”; `COc1ccccc1-c1nc(NCCNC(C)=O)c2ccccc2n1`: “inactive”.
